This is part of a sample that, as a whole, favours compounds with a hit. Of some 83,000 tested, about 20% had one in any assay.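 Method: cells in 96-well plates; compound added at one concentration; 48 h incubation; percent growth measured; values under 10 scored active.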 Calls of active or inactive are those of the source.
How the values were obtained:
Assay in all cases: NCI-60 one-dose screen, 48 h (100 = growth as untreated, 0 = no growth, -100 = all killed)
SK-MEL-2 melanoma = conditions: 10 µM
EKVX NSCLC = conditions: 10 µM unless noted
SN12C renal = conditions: 10 µM unless noted
UO-31 renal = conditions: 10 µM unless noted
TK-10 renal = conditions: 10 µM unless noted
ACHN renal = conditions: 10 µM unless noted
A498 renal = conditions: 10 µM unless noted
CCRF-CEM leukemia = conditions: 10 µM unless noted
MOLT-4 leukemia = conditions: 10 µM unless noted
SR leukemia = conditions: 10 µM unless noted
RPMI-8226 leukemia = conditions: 10 µM unless noted
OVCAR-8 ovarian = conditions: 10 µM unless noted
OVCAR-5 ovarian = conditions: 10 µM unless noted
OVCAR-4 ovarian = conditions: 10 µM unless noted
SK-OV-3 ovarian = conditions: 10 µM unless noted
IGROV1 ovarian = conditions: 10 µM unless noted
OVCAR-3 ovarian = conditions: 10 µM unless noted
HS 578T breast = conditions: 10 µM
NCI/ADR-RES ovarian = conditions: 10 µM unless noted

Measured: growth

CC12O[C@H](C[C@@H](OC(=O)CCC(=O)O)[C@H]1O)n1c3ccccc3c3c4c(c5c6ccccc6n2c5c31)C(=O)NC4=O
active: UO-31 renal -15.9% | TK-10 renal 2.26% | A498 renal -30.6% | CCRF-CEM leukemia 7.97% | MOLT-4 leukemia 5.17% | SR leukemia 0.804% | SK-OV-3 ovarian -8.63%
inactive: SK-MEL-2 melanoma 23.3% | EKVX NSCLC 42.9% | SN12C renal 38.9% | ACHN renal 19.4% | RPMI-8226 leukemia 58.7% | OVCAR-8 ovarian 37.7% | OVCAR-5 ovarian 69.3% | OVCAR-4 ovarian 68% | IGROV1 ovarian 20.4% | OVCAR-3 ovarian 27.9% | HS 578T breast 19.2% | NCI/ADR-RES ovarian 58.7%

Cc1ccc(N=C2CSc3nnc(-c4csc5c4CCCC5)n3N2)cc1
active: OVCAR-3 ovarian -21.4% | NCI/ADR-RES ovarian 1.16%
inactive: SK-MEL-2 melanoma 61.6% | EKVX NSCLC 41.9% | SN12C renal 48.5% | UO-31 renal 57.9% | TK-10 renal 78.9% | ACHN renal 52% | A498 renal 12.1% | CCRF-CEM leukemia 16.8% | MOLT-4 leukemia 23.2% | SR leukemia 32.2% | RPMI-8226 leukemia 24.7% | OVCAR-8 ovarian 35.1% | OVCAR-5 ovarian 54.4% | OVCAR-4 ovarian 62.1% | IGROV1 ovarian 53.3% | HS 578T breast 38.8%

CN1CCN(Cc2ccc(NC(=O)c3[nH]ncc3Nc3ncnc4sc5c(c34)CCCC5)cc2)CC1
active: SK-MEL-2 melanoma -53.7% | EKVX NSCLC -71.2% | SN12C renal -44.2% | UO-31 renal -82.9% | TK-10 renal -96.6% | ACHN renal -100% | A498 renal -60.5% | CCRF-CEM leukemia -16.2% | MOLT-4 leukemia -62.5% | SR leukemia -54.3% | RPMI-8226 leukemia -32.1% | OVCAR-8 ovarian -39.6% | OVCAR-5 ovarian -86.8% | OVCAR-4 ovarian -41.4% | SK-OV-3 ovarian -5.01% | IGROV1 ovarian -60.9% | OVCAR-3 ovarian -83.8% | HS 578T breast -32.5% | NCI/ADR-RES ovarian -61.7%

Nc1c2c(c(O)c3c1=C(CO)C=N3)=NCCS2=O (stereo unspecified)
inactive: TK-10 renal 117% | RPMI-8226 leukemia 20.7% | SK-OV-3 ovarian 77%
active: SK-MEL-2 melanoma -51.3% | EKVX NSCLC -43.1% | SN12C renal -33.2% | UO-31 renal -66.8% | ACHN renal -18.8% | A498 renal -45.6% | CCRF-CEM leukemia 4.74% | MOLT-4 leukemia -33.8% | SR leukemia 3.82% | OVCAR-8 ovarian -18.8% | OVCAR-5 ovarian -61.6% | OVCAR-4 ovarian -96.7% | IGROV1 ovarian -15.2% | OVCAR-3 ovarian -51.5% | NCI/ADR-RES ovarian 0.866%

c1cc[n+](Cc2c3ccccc3cc3c2ccc2ccccc23)cc1
inactive: SK-MEL-2 melanoma 25% | EKVX NSCLC 58.3% | UO-31 renal 81.9% | TK-10 renal 78.1% | ACHN renal 103% | A498 renal 80.2% | CCRF-CEM leukemia 55.5% | MOLT-4 leukemia 25.6% | SR leukemia 21.2% | RPMI-8226 leukemia 17.6% | OVCAR-8 ovarian 39.8% | OVCAR-5 ovarian 81.1% | OVCAR-4 ovarian 34.4% | SK-OV-3 ovarian 87.9% | IGROV1 ovarian 13.7% | OVCAR-3 ovarian 36% | NCI/ADR-RES ovarian 99.3%
active: SN12C renal 0.929%

O=c1nc2c(-c3nc4ccccc4s3)n[nH]n2c2sc3c(c12)CCCC3
inactive: SK-MEL-2 melanoma 112% | EKVX NSCLC 92% | SN12C renal 97.1% | UO-31 renal 75.4% | TK-10 renal 147% | ACHN renal 105% | A498 renal 103% | CCRF-CEM leukemia 79.8% | MOLT-4 leukemia 98.6% | SR leukemia 90.6% | RPMI-8226 leukemia 94.3% | OVCAR-8 ovarian 94% | OVCAR-5 ovarian 120% | OVCAR-4 ovarian 115% | IGROV1 ovarian 101% | OVCAR-3 ovarian 95% | HS 578T breast 94.3% | NCI/ADR-RES ovarian 96.9%

CC(CCCC(=O)O)c1ccoc1 (stereo unspecified)
inactive: SK-MEL-2 melanoma 105% | EKVX NSCLC 96% | SN12C renal 105% | UO-31 renal 86.2% | TK-10 renal 98.3% | ACHN renal 111% | A498 renal 110% | CCRF-CEM leukemia 109% | MOLT-4 leukemia 109% | SR leukemia 102% | RPMI-8226 leukemia 104% | OVCAR-8 ovarian 109% | OVCAR-5 ovarian 105% | OVCAR-4 ovarian 99.7% | SK-OV-3 ovarian 95.1% | IGROV1 ovarian 102% | OVCAR-3 ovarian 105% | HS 578T breast 112% | NCI/ADR-RES ovarian 104%

CO/C=C/C(=O)c1cc2cnc3c(=N)cc(NC(=O)C(C)C)c([nH]1)c23
active: SK-MEL-2 melanoma -65.6% | EKVX NSCLC -36.4% | SN12C renal 1.75% | UO-31 renal -20.1% | TK-10 renal -47.2% | ACHN renal -1.54% | A498 renal -46.1% | CCRF-CEM leukemia 0.169% | MOLT-4 leukemia -38.7% | SR leukemia -24% | RPMI-8226 leukemia -38.1% | OVCAR-8 ovarian 0.655% | OVCAR-5 ovarian -16.3% | OVCAR-4 ovarian -10.7% | SK-OV-3 ovarian -25.7% | IGROV1 ovarian -40% | OVCAR-3 ovarian -45.1% | NCI/ADR-RES ovarian -9.63%

CCN1CCN(c2nc(C)cc(N(CCNc3ccnc4cc(Cl)ccc34)Cc3ccc4c(c3)OCO4)n2)CC1
active: SK-MEL-2 melanoma -55.8% | UO-31 renal -41.7% | TK-10 renal -47.1% | ACHN renal -17.2% | CCRF-CEM leukemia -1.37% | MOLT-4 leukemia -3.96% | SR leukemia -35.2% | RPMI-8226 leukemia -30.4%
inactive: EKVX NSCLC 68.2% | SN12C renal 59.3% | A498 renal 53.2% | OVCAR-8 ovarian 16.1% | OVCAR-5 ovarian 78.2% | OVCAR-4 ovarian 34.1% | SK-OV-3 ovarian 74.8% | IGROV1 ovarian 42.7% | OVCAR-3 ovarian 20.9% | HS 578T breast 22.1% | NCI/ADR-RES ovarian 36.4%

Source: PubChem BioAssay (NCI)
